ALDH1A1 block: inhibitors of human aldehyde dehydrogenase 1A1. Purified ALDH1A1, NADH fluorescence, propionaldehyde substrate. 7.3% of 220,000 active. AID 1030. Potency, µM (highest dose often 75.3 µM), inactives show top-dose activity, negative = inhibition, actives largely listed as inhibitors. P00352; active = well fitted inhibition curve with a large enough effect, not every such curve was filed as active; inconclusive = small, poorly fitted or top-dose-only effect, or another doubt; inactive = no such curve, though single readings can be large or run the other way;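 note: potency is the fitted concentration of half-maximal effect; plate controls were no enzyme wells and a reference inhibitor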
Target sequence (P00352 whole entry, looked up): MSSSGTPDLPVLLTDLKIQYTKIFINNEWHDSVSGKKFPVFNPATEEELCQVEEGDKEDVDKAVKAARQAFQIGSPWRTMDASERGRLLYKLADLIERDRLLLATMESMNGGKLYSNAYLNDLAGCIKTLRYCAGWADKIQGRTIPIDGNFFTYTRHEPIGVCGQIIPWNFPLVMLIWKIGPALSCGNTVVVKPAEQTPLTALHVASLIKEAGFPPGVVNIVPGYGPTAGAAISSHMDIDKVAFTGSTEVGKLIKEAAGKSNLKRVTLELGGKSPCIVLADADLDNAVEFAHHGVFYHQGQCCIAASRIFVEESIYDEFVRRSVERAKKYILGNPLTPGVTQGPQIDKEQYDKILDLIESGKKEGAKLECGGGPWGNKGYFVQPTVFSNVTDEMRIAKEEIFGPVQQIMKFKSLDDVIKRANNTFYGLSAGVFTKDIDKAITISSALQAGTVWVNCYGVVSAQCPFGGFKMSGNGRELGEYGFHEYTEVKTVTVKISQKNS
PNC assembly inh: perinucleolar compartment assembly inhibition. PC3M PTB-GFP, PNC prevalence imaging, 16 h; stronger effect = lower value. activity change (PNC), negative = inhibition, % at 10 µM. 3.1% of 140,000 active. AID 2417;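 active = readout at or below -70, meaning at least 70% loss of cells showing the perinucleolar compartment, a nuclear body marking cancer cells; inconclusive = readout between -30 and a set limit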;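 note: plate controls were DMSO wells for no effect and camptothecin positive control wells for full effect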
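Read-out is percentage of cells bearing a perinucleolar compartment, from automated 20x imaging of fixed, Hoechst-stained PC3M PTB-GFP cells. Cells were seeded 4 h, then exposed 16 h to compound (23 nl of library stock) in duplicate plates.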
HPGD block: blocks human HPGD enzyme activity. AID 894. P15428. purified HPGD, NADH fluorescence kinetic, PGE2 substrate. 4.3% of 150,000 active. Potency, µM, inactives show at the highest dose activity change, negative = inhibition, actives largely listed as inhibitors; active = well fitted inhibition curve with a large enough effect, not every such curve was filed as active; inconclusive = small, poorly fitted or top-dose-only effect, or another doubt; inactive = no such curve, though single readings can be large or run the other way; note: potency is the fitted concentration of half-maximal effect; % is set by controls: 0 for no effect and ±100 for the full control effect
Target sequence (P15428 whole entry, looked up): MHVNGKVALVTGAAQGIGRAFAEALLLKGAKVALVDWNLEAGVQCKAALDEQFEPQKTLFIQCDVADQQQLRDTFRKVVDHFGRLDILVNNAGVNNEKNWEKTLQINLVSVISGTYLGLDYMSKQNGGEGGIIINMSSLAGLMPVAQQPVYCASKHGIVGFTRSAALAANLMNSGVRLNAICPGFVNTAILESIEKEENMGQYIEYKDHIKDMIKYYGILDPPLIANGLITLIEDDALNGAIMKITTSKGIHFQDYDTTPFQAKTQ
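NADH formation kinetics: reaction with 30 uM PGE2 and 1 mM NAD+ (final), 20 nM enzyme, Tris-HCl pH 8 with Tween 20, after 15 min compound preincubation at room temperature. Fluorescence change, last versus first of five reads.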
HTT cytoprotect: Huntington cell model cytoprotection by ATP luminescence. 0.14% of 230,000 active. PC12 HTT-Q103 induced, cytoprotection, ATP luminescence, 40 h. Potency, µM (top dose mostly 56.4 µM), without a hit: cytoprotection (ATP increase), most hits filed as activators. AID 1471; note: potency is the fitted concentration of half-maximal effect; % of control where 0% means no effect; nearly all actives have a fitted effect of over 45% in size
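Stable PC12 Q103-GFP cells in serum-supplemented, phenol red-free DMEM; induction by tebufenozide at 100 nM final; compound dose series; cell viability quantified luminescently from ATP.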
HTT aggregate: reduces HttQ103-GFP aggregates in PC12 cells; 1.1% of 220,000 active; PC12 HttQ103-GFP aggregates, Acumen cytometry, 40 h; Potency, µM (highest dose often 46.1 µM), for inactives: at the top dose activity change, negative = inhibition, hits mostly inhibitors; AID 1688; note: potency is the fitted concentration of half-maximal effect; % is set by controls: 0 for no effect and ±100 for the full control effect; nearly all actives have a fitted effect of over 60% in size
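PC12/HTTQ103-GFP, ecdysone-inducible; teb 100 nM; cpd qHTS titration; GFP aggregates read on laser cytometer, Ex 488/Em 500-530 nm.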
CBFb-RUNX1 inh: inhibitors of human CBF-beta and RUNX1 interaction. Q01196+Q13951. AlphaScreen CBFb-His/RUNX1-biotin binding, biochemical. Potency, µM (top dose mostly 59.8 µM), without a hit: at the highest dose activity, negative = inhibition, actives largely listed as inhibitors. 230,000 tested, under 10 active. AID 1477; note: % of control where 0% means no effect
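CBFb-His/RUNX1-biotin, 30 nM each, preincubated 20 min RT; compound 15 min RT; Ni + streptavidin beads 50 ng each, 90 min RT; AlphaScreen read.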
Starred values were filed as active, the others as inactive; ? = inconclusive; / = not tested or not shown; [ ] = another dose, or the depositor's remark. The list is not random: actives were taken first. Their share in the collection is about 11%. Unless noted, calls come from the whole dose curve; as a rule, active = well fitted curve in the direction sought with a large enough effect; inconclusive = small, poorly fitted or top-dose-only effect, or another doubt; inactive = no such curve, though single readings can be large; an effect the other way counts as inactive or inconclusive.

SMILES	ALDH1A1 block	PNC assembly inh	HPGD block	HTT cytoprotect	HTT aggregate	CBFb-RUNX1 inh
N=c1ccn2c(n1)OCC1C2O[C@@H](O)[C@H]1O (some centres undefined)	7.1%	/	-13.2%	-245.1%	/	16.5%
O=C(Cn1c(=O)n(Cc2ccco2)c(=O)c2c3c(sc21)CCCCC3)Nc1ccccc1	7.08µM*	6.2	?	2.7%	?	/
C[C@H](NC(=O)c1ccc(Cl)c(Cl)c1)c1ccc(-c2ccccc2)cc1	5.3%[13.5 µM]	/	-9.8%	-5.0%[10 µM]	/	/
CCOC(=O)c1c(C)oc2c1c1c(c3ccccc32)OCN(Cc2cccnc2)C1	0.199µM*	20.2	-24.9%	-17.1%	12.0%	-15.4%
Cc1ccc(-c2csc3ncnc(Sc4nnc(CN5CCCCCC5=O)o4)c23)cc1	7.94µM*	?	-27.3%	-99.4%	0.0%[9.22 µM]	1.9%
COc1cc(/C=C2\SC(=Nc3ccccc3)N(CCc3c[nH]c4ccccc34)C2=O)ccc1OC(C)C(=O)O (centres undefined)	6.3%	?	?	/	?	4.3%
COc1cc(CN2CCCCC2)cc2cc(C(=O)O)c(=O)oc12	1.9%[13.5 µM]	/	-6.8%	4.0%[10 µM]	/	/
COc1ccc2c(c1)-c1nc(/N=C/c3cccc(OC)c3O)sc1CC2	11.2µM*	-22.5	-17.4%	-14.3%[10 µM]	-8.0%	8.4%
O=S(=O)(c1ccc(Br)cc1)N1CCn2c(nc3ccccc32)C1	3.0%	13.5	-3.6%	-20.8%	11.6%	3.6%
COc1ccc(/C=N/NC(=O)CSc2nnc(CCCc3ccc(OC)c(C)c3)o2)cc1	-11.5%	?	-29.4%	-35.7%	-0.6%	-4.9%
COc1cc(/C=C/C(=O)c2ccc(NS(=O)(=O)c3ccc(C)cc3)cc2)cc(OC)c1O	22.4µM*	34.0	-17.2%	4.8%[10 µM]	11.2%[9.22 µM]	-6.6%
COc1ccc(NC(=S)Nc2ccc(N)c([N+](=O)[O-])c2)cc1	25.1µM*	-20.9	?	-11.4%	?	-16.4%
C[C@H]1COc2c(N3CCN(C)CC3)c(F)cc3c(=O)c(C(=O)NCc4ccco4)cn1c23	?	/	-18.4%	-51.2%	/	-12.4%
CCOC(=O)c1cc(C#N)c(N2CCN(C(=O)c3ccccc3)CC2)nc1C(F)(F)F	12.6µM*	/	/	6.3%[10 µM]	-1.6%[9.22 µM]	-2.4%
O=C1/C(=C/c2ccc(N3CCCC3)cc2)NC(=S)N1C1CC1	15.8µM*	45.1	-6.5%	-16.4%	-19.2%	-22.7%
COc1ccc(-c2c(C#N)c(N)nc3c2CCC3)cc1	?	/	/	-20.8%	-23.4%	0.3%
COc1cc(C2C(C#N)=C(N)Oc3cc(N)ccc32)cc(OC)c1OC (centres undefined)	3.4%	-89.3*	-17.3%	-79.1%[10 µM]	1.9%	-9.7%
COC(=O)c1ccc(NC(=S)NCCC2=CCCCC2)cc1	?	?	-15.7%	-6.9%	20.5%	3.3%
COC(=O)c1cc2c(cc1[N+](=O)[O-])OCO2	-0.9%	/	/	2.4%	1.3%	3.1%
CCC(=O)c1ccc(OCc2ccc(C(=O)c3ccccc3)cc2)cc1	?	/	/	-1.2%[10 µM]	?	6.9%
COC(=O)c1ccc(N2CCN(C(C)=O)CC2)c(NC(=O)COc2ccccc2C)c1	7.94µM*	/	/	14.7%[10 µM]	18.3%[9.22 µM]	1.3%
CCCCC(=O)Nc1ccc(NC(=S)NC(=O)CC(C)C)cc1OC	-7.0%	22.9	?	-58.2%[0.074 µM]	-4.7%	-10.2%
O=C1/C(=C/c2cccs2)COc2ccccc21	-7.8%	-19.9	25.1µM*	23.5%[10 µM]	-8.5%	-1.1%
COc1cc(S(=O)(=O)N2CCCCC2)ccc1NC(=O)c1ccccc1Cl	2µM*	-100.0*	-15.9%	-16.4%[10 µM]	-7.6%	-2.3%
COc1ccc(OC)c(/C=N/c2c(-c3ccc(O)c(OC)c3)nc3ccccn23)c1	?	/	/	-17.2%	8.1%	-4.7%
SMILES	ALDH1A1 block	PNC assembly inh	HPGD block	HTT cytoprotect	HTT aggregate	CBFb-RUNX1 inh
CCOC(=O)c1c(NC(=O)CSc2nnc(-c3cccnc3)o2)sc2c1CCC2	10.3%	-100.0*	-18.7%	10.3%[10 µM]	6.6%	-0.1%
CCN(CC(=O)Nc1sc2c(c1C#N)CCCC2)Cc1nc2ccccc2c(=O)[nH]1	?	/	/	-2.7%	-7.8%	4.0%
CCC(=O)Nc1nc(-c2ccccc2)ns1	4.7%	?	-12.3%	-0.3%[10 µM]	?	15.3%
COc1cccc(Cn2c(=O)c(C)nc3cnc(N(C)C)nc32)c1	?	/	/	-24.4%	/	/
O=C(c1ccco1)N1CCN(C(=O)c2cccc3c2C(=O)N(C2CCCCC2)C3)CC1	10µM*	-4.8	-1.4%	/	18.9%	-7.4%
CCn1cc(CN2CCc3c([nH]c4ccccc34)C2c2cccc(OC)c2OC)c(C)n1 (centres undefined)	0.0%	/	/	3.1%[10 µM]	4.3%[9.22 µM]	0.2%
COc1ccccc1Nc1ccc(C(=O)NC2CCCCC2)cn1	21.4%	-22.6	15.8µM*	-7.9%[10 µM]	-8.0%	5.1%
CCOCCCNC(=S)N1CCN(Cc2ccco2)CC1	14.1µM*	/	/	/	27.2%	-0.8%
CN(C)c1ncnc2ccc(-c3cccnc3)cc12	-2.7%	/	/	-137.2%	/	/
Cc1ccc(Cn2c(N3CCCCCC3)nc3c2c(=O)[nH]c(=O)n3C)cc1	1.58µM*	12.9	-15.1%	-28.4%	-2.1%	19.1%
C[C@@H]1C(=O)OC2C[C@@]34[C@H]5C[C@@H](C(C)(C)C)[C@@]36C(O)C(=O)O[C@H]6O[C@@]4(C(=O)O5)[C@]21O (some centres undefined)	-0.2%	/	3.8%	/	/	-11.3%
CCOC(=O)c1sc(NC(=O)CSc2nc(C)cc(C)n2)c(C#N)c1C	-4.7%	51.3	-11.5%	-7.8%	-11.9%	-2.7%
O=C1NCCC/C1=N/Nc1ccc(F)cc1	12.6µM*	/	/	-13.9%	3.9%	-2.8%
CC(C)CC(=O)NC(=S)Nc1sc2c(c1C(N)=O)CCC2	1.41µM*	/	/	-38.7%	1.3%[9.22 µM]	2.2%
CN(Cc1ccc(Cl)s1)C(=O)CCl	0.355µM*	/	/	3.0%[10 µM]	?	-0.5%
O=C(c1cccc2ccccc12)C1CCCN(C(=O)CCCn2cncn2)C1 (centres undefined)	10µM*	/	/	-4.6%[10 µM]	-13.4%[9.22 µM]	5.1%
O=C(Nc1ccc2c(c1)C(=O)N(CC1CCCO1)C2=O)c1ccc(Cl)c(Cl)c1 (centres undefined)	?	?	?	-0.8%	13.2%	2.6%
C/C(=N\NC(=O)CSc1nc2ccccc2o1)c1cccc(O)c1	/	/	/	13.8%[10 µM]	-31.7%[9.22 µM]	7.7%
CCOC(=O)C1CCN(c2nc3ccccc3nc2C(C#N)C(=O)NCCc2ccccc2)CC1 (centres undefined)	?	22.3	17.8µM*	-20.5%	-32.9%	16.8%
COC(=O)COc1cc(Br)c(/C=C2/SC(=O)N(CC(=O)N3CCCC3)C2=O)cc1OC	20µM*	-3.7	-22.6%	/	?	-0.4%
Oc1ccc(/C=N/Nc2ncnc3c2ncn3Cc2ccccc2)cc1O	?	-28.7	25.1µM*	/	17.9%	/
